Rows were chosen to be rich in hits. Some 6.7% of all compounds tested hit in one or more screens of this group.
T cruzi growth-1 = inhibitors of T. cruzi proliferation | T. cruzi beta-gal in NIH3T3, GalScreen luminescence, 90 h | inhibition, % at 8.34 µM | 5.9% of 77,000 active;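 active means mean inhibition above about 93%, with at least 55% of replicates each passing it, limit read from the data, passing the limit was not always enough; inconclusive means only one of those two conditions holds; inactive means neither condition holds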
C diff growth = inhibitors of Clostridium difficile growth; Clostridium difficile clinical isolate growth, OD600, 24 h; stronger effect = lower value; growth activity, negative = inhibition, % at 16 µg/mL (by protocol); 0.25% of 86,000 active; AID 1259249;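 active means mean growth activity at or below -80% and every replicate also at or below -80%; inconclusive means mean at or below -80% but some replicate above -80%; inactive means mean growth activity above -80%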;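 further: 0% = DMSO wells and -100% = levofloxacin 16 µg/mL wells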
Pf Dd2 inh = blocks growth of Plasmodium falciparum Dd2 parasites; 2.3% of 94,000 active; activity change, % at 10 µM; P. falciparum Dd2 growth, SYBR Green, 72 h; stronger effect = lower value; in the data active means activity change below about -80%; inconclusive means no clear call, values can overlap the other calls
T cruzi growth-2 = inhibitors of T. cruzi proliferation | shares compounds with T cruzi growth-1 | T. cruzi beta-gal in NIH3T3, GalScreen luminescence, 90 h | inhibition, % at 8.35 µM | 72% of 5,600 active;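 active means mean replicate inhibition above about 95% and at least 55% of replicates individually reaching it, limit read from the data; inconclusive means only one of the two criteria is met; inactive means neither criterion is met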
T cruzi growth-3 = Trypanosoma cruzi proliferation inhibition; T. cruzi beta-gal in NIH3T3, GalScreen luminescence, 90 h; shares compounds with T cruzi growth-1; inhibition, % at 2.09 µM; 21% of 5,600 active;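 active means mean inhibition above about 95%, with at least 55% of replicates also reaching it, limit read from the data; inconclusive means meets just one of the two conditions; inactive means meets neither condition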;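 further: plate controls were neutral control median for no effect and positive control median for full effect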
3T3 cytotox = cytotoxicity in mouse NIH/3T3 fibroblasts | shares compounds with T cruzi growth-1 | NIH/3T3 viability, CellTiter-Glo ATP luminescence, 90 h | cytotoxicity (signal decrease), % at 8.35 µM | 14% of 5,600 active | AID 651742;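 active means mean signal decrease across replicates above about 35% based on untreated-well scatter, with enough replicates individually passing, limit read from the data; inconclusive means no rule stated though some were filed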;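 further: 0% = median of neutral control wells and 100% = median of positive control wells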
NIH3T3 tox 2 = cytotoxicity in mouse NIH/3T3 fibroblasts | NIH/3T3 viability, CellTiter-Glo ATP luminescence, 90 h | inhibition, % at 24.9 µM | 56% of 5,600 active | shares compounds with T cruzi growth-1;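 active means mean loss of cell viability signal at or above a set limit, and enough replicates individually reaching it; inconclusive means meets only the mean limit or only the replicate share; inactive means meets neither condition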;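 further: 0% = median of neutral control wells and 100% = median of positive control wells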
Numbers without * were called inactive; u = inconclusive; x = not tested or not shown; ! = not active in a repeat.

SMILES	T cruzi growth-1	C diff growth	Pf Dd2 inh	T cruzi growth-2	T cruzi growth-3	3T3 cytotox	NIH3T3 tox 2
CO[C@@H]1CN(C)C(=O)c2ccc(NC(=O)c3nc4ccccc4s3)cc2OC[C@H](C)N(Cc2cccnc2)C[C@H]1C	69.3	0.0	-52.6	x	x	x	x
CC=Cc1ccc2n(c1=O)C[C@@H]1[C@@H](CO)[C@H](C(=O)NCC)N(C(=O)CC3CC3)[C@H]21 (mixture of isomers)	-30.9	-7.8	x	x	x	x	x
COc1ccc(S(=O)(=O)N(C)C[C@@H]2Oc3ncc(C#Cc4ccc(OC)c(OC)c4)cc3C(=O)N([C@H](C)CO)C[C@@H]2C)cc1	110.6	0.0	-77.6	x	x	x	x
CCCN(C)C[C@@H]1Oc2cc(C#Cc3cccc(F)c3)ccc2S(=O)(=O)N([C@@H](C)CO)C[C@H]1C	116.0*	-4.8	x	110.2*	9.6	4.3	103.7*
C[C@H]1CCCCO[C@H](CN(C)C(=O)Nc2ccc(C(F)(F)F)cc2)[C@@H](C)CN([C@@H](C)CO)C(=O)c2cc(NC(=O)Nc3ccc(C(F)(F)F)cc3)ccc2O1	117.7*	1.7	-78.3	108.6*	106.6*	5.2	13.1
C[C@H](CO)N1C[C@H](C)[C@@H](CN(C)C(=O)Nc2ccccc2)OCc2cn(nn2)CCCC1=O	127.4*!	-0.6	8.2	-24.8	-13.9	-9.6	-0.6
C[C@@H]1CCCCO[C@H](CN(C)S(=O)(=O)c2ccc(Cl)cc2)[C@@H](C)CN([C@H](C)CO)C(=O)c2cc(NS(=O)(=O)c3cccs3)ccc2O1	87.4	-10.2	x	x	x	x	x
C[C@@H]1CN([C@@H](C)CO)C(=O)c2cc(NC(=O)Nc3ccc4c(c3)OCO4)ccc2O[C@H]1CN(C)S(C)(=O)=O	-16.7	x	9.9	x	x	x	x
C[C@H](CO)N1C[C@H](C)[C@H](CN(C)Cc2ccc(C(F)(F)F)cc2)OCc2cn(nn2)CCCC1=O	u	9.0	-17.4	63.7	-7.9	0.7	4.5
C[C@H](CO)N1C[C@H](C)[C@@H](CN(C)C(=O)Cc2ccncc2)Oc2cc(C3=CCCC3)ccc2S1(=O)=O	96.0*	5.7	-20.2	88.3	44.1	-8.0	13.2
O=C(Nc1ccc2c(c1)[C@@H]1C[C@H](CC(=O)N3CCc4ccccc4C3)O[C@H](CO)[C@@H]1O2)Nc1ccccc1F	x	0.3	-51.7	x	x	x	x
Cc1ccc(S(=O)(=O)Nc2ccc3c(c2)C(=O)N([C@H](C)CO)C[C@H](C)[C@@H](CN(C)C(=O)CCC(F)(F)F)OCCCC[C@H](C)O3)cc1	18.7	x	7.6	x	x	x	x
CN1c2ccc(-c3ccccc3)cc2[C@@H]2[C@@H](CCN2C(=O)c2ccccn2)[C@H]1CO	104.7*	53.8	13.1	102.3*	42.9	13.1	21.1
CCC(=O)N1CCC2(CC1)CN(S(C)(=O)=O)[C@@H](CO)c1[nH]c3cc(OC)ccc3c12	x	1.2	18.6	x	x	x	x
CO[C@@H]1CN(C)C(=O)c2ccc(NC(=O)C3CCCCC3)cc2OC[C@@H](C)N(Cc2cccnc2)C[C@@H]1C	4.3	-5.0	-29.0	x	x	x	x
C[C@H](CO)N1C[C@H](C)[C@@H](CN(C)C(=O)Nc2ccc(F)cc2)OCCCC[C@H](C)Oc2ccc(NC(=O)Nc3ccccc3)cc2C1=O	113.6*	1.4	15.7	110.1*	30.5	-1.3	-14.5
C/C=C/c1ccc2c(c1)O[C@H](CN(C)C(=O)Nc1cc(F)ccc1F)[C@@H](C)CN([C@@H](C)CO)S2(=O)=O	100.3*	12.9	-45.5	101.1*	32.8	0.5	25.0
COC(=O)C[C@@H]1CC[C@@H]2[C@H](COC[C@H](O)CN2C(=O)Nc2ccccc2OC)O1	41.7	11.2	19.5	x	x	x	x
C[C@@H]1CCCCO[C@H](CN(C)C(=O)Nc2ccccc2)[C@H](C)CN([C@@H](C)CO)C(=O)c2cc(NC(=O)c3ccncc3)ccc2O1	36.0	-11.8	-38.0	x	x	x	x
C[C@@H]1CCCCO[C@H](CN(C)C(=O)c2ccccc2)[C@H](C)CN([C@@H](C)CO)C(=O)c2cc(N(C)C)ccc2O1	35.1	-2.3	-34.0	x	x	x	x
OC[C@@H]1[C@@H](c2ccc(-c3ccccc3)cc2)[C@H]2CN(CCC(F)(F)F)CCCCN12	84.6	23.9	-71.5	x	x	x	x
O=C(C[C@@H]1C=C[C@@H](NC(=O)Nc2cccc(F)c2)[C@@H](CO)O1)NCC1CC1	x	-0.8	-12.5	x	x	x	x
C[C@@H]1CN([C@@H](C)CO)S(=O)(=O)c2ccc(C#Cc3ccccn3)cc2O[C@@H]1CN(C)Cc1cccc(F)c1	119.2*	-0.1	-31.3	108.0*	u	31.3	21.0
COc1ccc(NC(=O)N(C)C[C@@H]2Oc3ccc(NS(=O)(=O)c4cccs4)cc3CC(=O)N([C@@H](C)CO)C[C@@H]2C)cc1	21.4	-0.2	15.3	x	x	x	x
C[C@H]1CN([C@@H](C)CO)C(=O)c2cccc(NS(C)(=O)=O)c2O[C@H]1CN(C)C(=O)Nc1ccc(F)cc1	-18.7	-0.6	8.7	x	x	x	x
SMILES	T cruzi growth-1	C diff growth	Pf Dd2 inh	T cruzi growth-2	T cruzi growth-3	3T3 cytotox	NIH3T3 tox 2
C[C@H]1CN([C@@H](C)CO)C(=O)c2cc(NC(=O)Cc3cn(C)c4ccccc34)ccc2O[C@H]1CN(C)Cc1ccc(C(=O)Nc2ccccc2N)cc1	58.3	x	-71.6	x	x	x	x
C/C=C/c1ccc2c(c1)O[C@@H](CN(C)C(=O)Nc1ccc(C(F)(F)F)cc1)[C@H](C)CN([C@H](C)CO)S2(=O)=O	111.8*	0.7	-17.4	93.9	103.2*	43.3*	54.8*
O=C(C[C@H]1CC[C@H]2[C@@H](COC[C@H](O)CN2C(=O)Cc2ccccc2)O1)NC1CCCC1	-27.7	4.7	-13.1	x	x	x	x
Cc1noc(C)c1S(=O)(=O)N(C)C[C@H]1OCCCC[C@@H](C)Oc2ccc(NC(=O)Nc3ccc4c(c3)OCO4)cc2C(=O)N([C@H](C)CO)C[C@@H]1C	103.2*	-5.1	0.0	u	13.2	26.0	45.5*
C[C@H]1CN([C@@H](C)CO)C(=O)c2cc(NC(=O)C3CCCCC3)ccc2O[C@H]1CN(C)Cc1ccc(C(F)(F)F)cc1	15.5	8.0	-5.3	x	x	x	x
C[C@H]1CN([C@@H](C)CO)C(=O)c2cc(NC(=O)Nc3cccc4ccccc34)ccc2O[C@@H]1CN(C)S(=O)(=O)c1ccc(F)cc1	14.3	-2.2	-7.3	x	x	x	x
C/C=C/c1ccc([C@H]2[C@H](CO)N(C(=O)CC)[C@H]2CNC(=O)CC2CC2)cc1	24.8	-1.5	-0.2	x	x	x	x
N#C[C@H]1[C@H](c2ccc(C#Cc3ccccc3F)cc2)[C@@H](CO)N1C(=O)C1CCCCC1	87.3	-5.7	-51.4	x	x	x	x
COc1ccc2c3c([nH]c2c1)[C@@H](CO)N(Cc1ccccc1Cl)CC31CN(C(=O)C2CC2)C1	x	4.7	-70.8	x	x	x	x
CN(C)Cc1cn(CC[C@@H]2CC[C@H](NS(=O)(=O)c3ccc(-c4ccccc4)cc3)[C@H](CO)O2)nn1	-79.2	x	-24.9	x	x	x	x
CC(=O)N1CCCCN2[C@@H](CO)[C@@H](c3ccc(-c4cccc(C)c4)cc3)[C@@H]2C1	u	-5.9	21.6	52.9	50.1	41.7*	62.1*
